Molecules are shown by their SMILES. Where “and” joins values, the source holds several entries; their conditions need not be identical. Equal values may be shown once. Inconclusive results are not listed. Calls of active or inactive are those of the source. Unless noted, calls come from the whole dose curve.

Here are results for 20 compounds from PubChem BioAssay (NCATS).

In experiment [1] the target is Peroxisome proliferator-activated receptor delta (Homo sapiens) (UniProt Q03181). Put plainly: qHTS assay for small molecule agonists of peroxisome proliferator-activated receptor delta signaling (AID 588534).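 Note: 0% = DMSO basal wells and 100% = positive control agonist at 10 µM.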 The method, boiled down:
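EC50 and efficacy values derive from Hill fits of a concentration series in a beta-lactamase reporter cell assay. Exposure is 18 hrs at 37 C, with CCF4 fluorescence as the readout.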
(In qHTS, concentration-response curves come from the screen itself.)

Experiment [2] addresses Thyroid hormone receptor beta (Homo sapiens) (UniProt P10828). Put plainly: qHTS assay for small molecule agonists of thyroid hormone receptor beta signaling (AID 588545). The essentials:
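Agonist activity was read as beta-lactamase CCF4 fluorescence (405 ex, 460/530 em), scaled between DMSO (0%) and 10 nM T3 (100%), then Hill-fitted for EC50 and efficacy. HEK 293 TR-UAS-bla cells in 2% charcoal/dextran FBS medium were exposed 18 h at 37 C.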

Experiment [3] is described as follows: qHTS assay for small molecule agonists of the antioxidant response element (ARE) signaling pathway (AID 651741; active = well fitted activation curve with a large enough effect in the signal ratio; the % refers to the signal ratio; note: % of control where 0% means no effect). The essentials:
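HepG2 ARE-bla reporter cells, 2,000/well; 5 h settle at 37 C/5% CO2; compound pin transfer (23 nL, DMSO); 16 h at 37 C; LiveBLAzer B/G FRET substrate, 2 h RT; fluorescence intensity read.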

Experiment [4] is described as follows: Primary qHTS for inhibitors of SARS-S pseudo-typed particle cell entry (AID 1479145). For activity change, negative = inhibition: % is set by controls: 0 for no effect and ±100 for the full control effect. Note: nearly all actives have a fitted effect of over 45% in size. Note: potency is the fitted concentration of half-maximal effect. Conditions: outcome: dose series up to 57.1 µM unless noted.
The nature of experiment [5]: Primary qHTS for Huh7 cytotoxicity: counterscreen for inhibitors of MERS-S pseudotyped particle cell entry (AID 1479147). For activity change, negative = cytotoxicity: % is set by controls: 0 for no effect and ±100 for the full control effect. Note: potency is the fitted concentration of half-maximal effect. Conditions: outcome: dose series up to 57.1 µM unless noted.
Experiment [6] can be described thus: Primary qHTS for inhibitors of MERS-S pseudo-typed particle cell entry (AID 1479149). Note: nearly all actives have a fitted effect of over 60% in size. Note: potency is the fitted concentration of half-maximal effect. Conditions: outcome: dose series up to 57.1 µM unless noted.
Experiment [7] is described as follows: Primary qHTS for Vero E6 cytotoxicity: counterscreen for inhibitors of SARS-S pseudo-typed particle cell entry (AID 1479150). For activity change, negative = cytotoxicity: % is set by controls: 0 for no effect and ±100 for the full control effect. Conditions: outcome: dose series up to 57.1 µM unless noted.
Experiment [8] is described as follows: Cytotoxicity counterscreen for inhibitors of SARS-CoV-2 cell entry (AID 1645845). For activity change, negative = cytotoxicity: % is set by controls: 0 for no effect and ±100 for the full control effect. Note: nearly all actives have a fitted effect of over 50% in size. As to conditions: outcome: dose series up to 57.1 µM unless noted. The essentials: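 Counterscreen run in the same HEK293-ACE2 line as the pseudotyped-particle entry assay, without particles. Viability after 48 h at 37 C was read as ATP luminescence, scaled between cell-containing and cell-free wells.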

Experiment [9] in a line: Primary qHTS to identify inhibitors of SARS-CoV-2 cell entry (AID 1645846). Note: nearly all actives have a fitted effect of over 45% in size. Note: potency is the fitted concentration of half-maximal effect. Conditions: SARS-CoV-2 pseudovirus cell entry assay, luminescence; activity change, negative = inhibition: at 57.1 µM (top of the series) unless noted. The method, boiled down:
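Using luciferase-reporting pseudoviruses carrying Wuhan-Hu-1 spike, the screen tracks entry into stably ACE2-expressing cells over 48 hr. Activity is expressed relative to spike particles versus particles lacking any fusion protein.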

The target in experiment [10] is Nuclear receptor subfamily 1 group I member 3 (Homo sapiens) (UniProt Q14994). Put plainly: Primary qHTS for antagonist of constitutive androstane receptor (CAR) against the NCATS DSHEA and TCM libraries (AID 1794836; active = well fitted curve in the direction sought with a large enough effect; an effect the other way counts as inactive or inconclusive;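 note: HepG2 cells stably expressing hCAR with CYP2B6 luciferase reporter stimulated by CITCO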). The essentials:
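HepG2-CYP2B6-hCAR cells, attached 5 h, given compounds plus CITCO agonist […], incubated 24 h at 37 C. Luciferase luminescence read, multiplexed with CellTiter-Fluor viability (Ex/Em 405/540 nm).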

A short description of experiment [11]: KB-8-5-11 P-gp reporter qHTS against the NCATS DSHEA and TCM libraries (AID 1919977; active = well fitted curve in the direction sought with a large enough effect; an effect the other way counts as inactive or inconclusive; note: 0% is about no effect). The essentials: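 Viability of drug-resistant KB-8-5-11 cells is measured by CellTiter-Glo luminescence following roughly 72 h treatment at 37C. Substances were titrated, with bortezomib as intraplate control.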
In experiment [12] the target is Phospholipid hydroperoxide glutathione peroxidase GPX4 (Homo sapiens) (UniProt P36969). Put plainly: Primary qHTS Assay for Inhibitors of Recombinant Selenoprotein Glutathione Peroxidase 4 (GPX4) (AID 1845192; active = well fitted curve in the direction sought with a large enough effect; an effect the other way counts as inactive or inconclusive; note: nearly all actives have a fitted effect of over 65% in size; note: potency is the fitted concentration of half-maximal effect). The essentials: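 Steps: GPX4 plus compound, 30 min RT; add GR/GSH/NADPH master mix; start with cumene hydroperoxide; read 340/450 nm fluorescence at 0 and 15 min. Finals were 200 nM GPX4, 1 mM GSH, 0.5 mM CHP, 0.5 mM NADPH, 100 nM GR.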

Experiment [13] addresses Bile acid receptor (Homo sapiens) (UniProt Q96RI1). The experiment can be described thus: qHTS assay for small molecule agonists of farnesoid X receptor signaling (AID 588527).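 Note: 0% = vehicle basal and 100% = reference agonist.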 As to conditions: HEK293T FXR-UAS-bla, beta-lactamase ratio, 16 h; stronger effect = higher value. The essentials:
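Quantitative HTS used FXR-UAS-bla HEK293T cells with 16 h compound incubation at 37 C. EC50 values came from concentration-response curves normalized to chenodeoxycholic acid.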

In experiment [14] the target is Glutathione peroxidase 1 (Homo sapiens) (UniProt P07203). Put plainly: Primary qHTS Assay for Inhibitors of Recombinant Selenoprotein Glutathione Peroxidase 1 (GPX1) (AID 1845191; active = well fitted curve in the direction sought with a large enough effect; an effect the other way counts as inactive or inconclusive; note: % is set by controls: 0 for no effect and ±100 for the full control effect; nearly all actives have a fitted effect of over 65% in size). The method, boiled down:
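GR-coupled readout: NADPH consumption tracked by fluorescence, ex 340/em 450 nm, at t=0 and after 15 min at RT. Final mix 10 nM GPX1, 1 mM GSH, 0.5 mM CHP, 0.5 mM NADPH, 100 nM GR, 0.01% BSA, following 30 min enzyme–compound preincubation.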

Chain of Peroxisome proliferator-activated receptor delta (Homo sapiens) (Q03181 whole entry, looked up): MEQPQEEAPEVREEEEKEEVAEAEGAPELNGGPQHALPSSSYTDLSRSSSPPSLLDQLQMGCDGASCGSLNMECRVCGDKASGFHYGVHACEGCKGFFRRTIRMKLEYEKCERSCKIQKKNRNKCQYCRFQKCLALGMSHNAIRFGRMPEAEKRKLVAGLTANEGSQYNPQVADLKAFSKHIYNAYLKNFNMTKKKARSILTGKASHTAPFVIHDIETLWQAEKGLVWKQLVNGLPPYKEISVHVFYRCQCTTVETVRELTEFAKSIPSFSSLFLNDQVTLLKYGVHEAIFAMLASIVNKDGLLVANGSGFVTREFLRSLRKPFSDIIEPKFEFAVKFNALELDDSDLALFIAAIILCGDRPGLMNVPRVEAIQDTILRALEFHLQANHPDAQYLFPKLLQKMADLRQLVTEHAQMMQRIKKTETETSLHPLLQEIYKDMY
Chain of Phospholipid hydroperoxide glutathione peroxidase GPX4 (Homo sapiens) (P36969 whole entry, looked up): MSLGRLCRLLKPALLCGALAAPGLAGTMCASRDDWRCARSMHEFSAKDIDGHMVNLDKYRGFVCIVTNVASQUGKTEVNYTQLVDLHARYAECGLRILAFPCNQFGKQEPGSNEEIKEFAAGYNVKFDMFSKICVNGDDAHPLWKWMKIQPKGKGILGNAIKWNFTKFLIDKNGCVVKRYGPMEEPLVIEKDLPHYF
Chain of Thyroid hormone receptor beta (Homo sapiens) (P10828 whole entry, looked up): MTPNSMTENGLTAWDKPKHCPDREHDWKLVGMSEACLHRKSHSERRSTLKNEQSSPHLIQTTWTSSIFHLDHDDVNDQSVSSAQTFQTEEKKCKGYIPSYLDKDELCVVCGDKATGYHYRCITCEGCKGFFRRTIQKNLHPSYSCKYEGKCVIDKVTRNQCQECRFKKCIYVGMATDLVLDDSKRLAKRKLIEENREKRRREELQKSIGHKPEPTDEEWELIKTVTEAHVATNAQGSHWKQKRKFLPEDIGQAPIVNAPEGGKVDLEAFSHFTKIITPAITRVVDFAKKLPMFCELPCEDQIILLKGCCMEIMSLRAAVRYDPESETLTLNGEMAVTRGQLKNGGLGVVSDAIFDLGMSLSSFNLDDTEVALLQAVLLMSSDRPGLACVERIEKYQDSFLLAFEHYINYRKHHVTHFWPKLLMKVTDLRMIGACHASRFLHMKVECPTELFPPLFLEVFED
Chain of Bile acid receptor (Homo sapiens) (Q96RI1 whole entry, looked up): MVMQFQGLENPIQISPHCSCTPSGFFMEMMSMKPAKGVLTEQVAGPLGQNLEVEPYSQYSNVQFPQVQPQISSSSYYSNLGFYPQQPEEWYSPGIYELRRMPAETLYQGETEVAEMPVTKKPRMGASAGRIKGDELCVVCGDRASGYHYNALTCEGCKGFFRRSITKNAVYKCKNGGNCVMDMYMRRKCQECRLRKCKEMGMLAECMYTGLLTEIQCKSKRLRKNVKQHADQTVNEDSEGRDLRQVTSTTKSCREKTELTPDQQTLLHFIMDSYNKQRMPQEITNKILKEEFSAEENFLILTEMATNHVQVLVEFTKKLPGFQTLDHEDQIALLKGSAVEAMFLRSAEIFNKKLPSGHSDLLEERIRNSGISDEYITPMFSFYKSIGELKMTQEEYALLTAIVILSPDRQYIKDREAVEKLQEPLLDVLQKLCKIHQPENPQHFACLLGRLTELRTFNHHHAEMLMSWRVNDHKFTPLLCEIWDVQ
Chain of Nuclear receptor subfamily 1 group I member 3 (Homo sapiens) (Q14994 whole entry, looked up): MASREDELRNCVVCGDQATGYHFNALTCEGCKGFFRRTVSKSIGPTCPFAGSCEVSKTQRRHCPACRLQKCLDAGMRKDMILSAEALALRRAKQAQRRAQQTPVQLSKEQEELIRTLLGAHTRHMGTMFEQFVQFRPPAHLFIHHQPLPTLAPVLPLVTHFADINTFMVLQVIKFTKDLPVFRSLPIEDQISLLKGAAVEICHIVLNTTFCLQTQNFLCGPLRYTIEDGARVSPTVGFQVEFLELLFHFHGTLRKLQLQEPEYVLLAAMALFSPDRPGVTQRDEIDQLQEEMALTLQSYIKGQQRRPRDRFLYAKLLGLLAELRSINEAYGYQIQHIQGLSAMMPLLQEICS
Chain of Glutathione peroxidase 1 (Homo sapiens) (P07203 whole entry, looked up): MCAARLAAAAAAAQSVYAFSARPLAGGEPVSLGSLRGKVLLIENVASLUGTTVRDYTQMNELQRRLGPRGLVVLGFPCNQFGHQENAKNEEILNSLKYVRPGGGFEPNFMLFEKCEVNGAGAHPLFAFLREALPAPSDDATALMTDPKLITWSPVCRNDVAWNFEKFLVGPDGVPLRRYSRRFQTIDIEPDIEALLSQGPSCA

As for `C=Cc1ccccc1`, the outcome in [1] and in experiment [2] was inactive. In addition, the Potency entry in experiment [3], in experiment [4], in experiment [5], in experiment [6], in experiment [7] and in experiment [8] was “inactive” in each case. Besides, the activity change, negative = inhibition in [9] is -16.9%.

As to `CC(C)=CCC/C(C)=C/CC/C(C)=C/CC/C(C)=C/CC1=C(C)C(=O)c2ccccc2C1=O`, the Potency result in [4], in [5], in experiment [6], in [7], in experiment [8] and in experiment [10] was “inactive” in each case. Moreover, in [11], the Potency result is “inactive”.

Regarding `NC[C@@H]1CC[C@@H](N)[C@@H](O[C@H]2[C@H](O)[C@@H](O[C@H]3O[C@H](CO)[C@@H](O)[C@H](N)[C@H]3O)[C@H](N)C[C@@H]2N)O1`, the Potency result in experiment [4], in [5], in experiment [6] and in experiment [7] was “inactive” in each case. In experiment [9], the activity change, negative = inhibition was -17.7% [at 27.1 µM].

For `O=c1ccc2cc(O[C@@H]3O[C@H](CO)[C@H](O)[C@H](O)[C@H]3O)c(O)cc2o1`, the Potency entry in experiment [4], in experiment [5], in experiment [6], in [7], in [8] and in experiment [9] was “inactive” throughout. Moreover, the Potency in [12] is 25.5 µM (active).

As to `C[C@H]1CN(C[C@H](Cc2ccccc2)C(=O)NCC(=O)O)CC[C@@]1(C)c1cccc(O)c1`, the Potency entry in [4], in experiment [5], in experiment [6] and in experiment [7] was “inactive” throughout. For the same compound, in [9], the activity change, negative = inhibition is -6.59% and -17.3%.

Regarding `CCCCCCCCCCCCCCCCCC(=O)[O][Al]`, the activity change, negative = inhibition in experiment [4] was -36% [at 5.34 µM] (inactive). Besides, the activity change, negative = cytotoxicity in experiment [5] is -3.61% [at 5.34 µM] (inactive); in [7] it was -0.388% [at 5.34 µM] (inactive). In addition, the outcome in experiment [6] was “inactive [at 5.34 µM]”; in [9], “inactive [at 5.25 µM]”.

With `CN(C)Cc1ccccc1`, the call in [1] was inactive. In addition, the Potency result in experiment [4], in [5], in [6], in experiment [7] and in experiment [8] was “inactive” in each case.

`CC[C@H]1CN2CCc3cc(OC)c(OC)cc3C2C[C@@H]1CC1NCCc2cc(OC)c(OC)cc21` (stereo partly drawn): the Potency in experiment [4] is 5.62 µM (active); in [5] it was 17.8 µM (active); in [6] it was 5.62 µM (active); in [9] it was 1.78 µM (active). The Potency entry in [7] is “inactive”.

On to `COc1ccc(C(=O)Nc2ccccc2CCC2CCCCN2C)cc1` (stereo not drawn), for which the Potency result in experiment [4], in experiment [5], in experiment [6] and in experiment [7] was “inactive” throughout. Besides, in experiment [9], the activity change, negative = inhibition was -20%.

`C[C@H](CCC(=O)O)[C@H]1CC[C@H]2[C@@H]3[C@H](O)C[C@@H]4C[C@H](O)CC[C@]4(C)[C@H]3C[C@H](O)[C@]12C`: the activation in experiment [13] is 1.14% (inactive). In addition, the Potency result in experiment [4], in experiment [5], in experiment [6], in experiment [7], in [8] and in [9] was “inactive” throughout.

For `C[Si](C)(C)O[Si](C)(C)O[Si](C)(C)C`, the call in experiment [1] was inactive. In addition, the Potency entry in [4], in experiment [5], in [6], in experiment [7] and in [8] was “inactive” throughout. The activity change, negative = inhibition in [9] is -16.4% [at 114 µM].

In the case of `CC[C@H]1C2C[C@H]3[C@@H]4N(C)c5ccccc5[C@@]45C[C@H](C2[C@H]5O)N3[C@@H]1O` (stereo partly drawn), the Potency entry in experiment [4], in experiment [5], in experiment [6], in [7], in experiment [8] and in [14] was “inactive” throughout. In addition, the Potency entry in experiment [12] is “inactive”.

Take `Cc1onc(-c2c(F)cccc2Cl)c1C(=O)N[C@@H]1C(=O)N2[C@@H]1SC(C)(C)[C@H]2C(=O)O`: the Potency entry in experiment [4], in [5], in [6] and in experiment [7] was “inactive” in each case. In experiment [9], the activity change, negative = inhibition was -29.1%.

Turning to `O[C@@H]([C@H](O)[C@@H](O)CBr)[C@@H](O)CBr`, the compound was classed as inactive in [1]. Also, the Potency result in [4], in experiment [5], in experiment [6], in [7], in experiment [8] and in experiment [9] was “inactive” throughout.

For `Fc1cccc(Br)c1NC1=NCCN1`, the Potency entry in experiment [4], in experiment [5], in experiment [6], in experiment [7], in [8] and in experiment [12] was “inactive” each time.

Turning to `CC1=C(/C=C/C(C)=C/C=C/C(C)=C/CO)C(C)(C)CCC1`, the outcome in [1] was inactive. For the same compound, the Potency entry in experiment [4], in experiment [5], in experiment [6], in experiment [7], in experiment [8] and in [11] was “inactive” throughout. Besides, the activity change, negative = inhibition in experiment [9] is -23.2%.

Turning to `CCOc1ccc(Cc2cc([C@@H]3O[C@H](CO)[C@@H](O)[C@H](O)[C@H]3O)ccc2Cl)cc1`, the Potency result in [4], in experiment [5], in experiment [6] and in experiment [7] was “inactive” in each case. The activity change, negative = inhibition in experiment [9] was 0.66%.

As to `COC(=O)c1ccccc1O`, the call in [1] was inactive. For the same compound, the Potency result in experiment [4], in [5], in experiment [6], in experiment [7] and in experiment [8] was “inactive” in each case. Besides, the activity change, negative = inhibition in [9] was 3.44%.

On to `CC(=O)OCC(=O)[C@@]12OC3(CCCC3)O[C@@H]1C[C@H]1[C@@H]3CCC4=CC(=O)C=C[C@]4(C)[C@@]3(F)[C@@H](O)C[C@@]12C`, for which the Potency result in experiment [4], in experiment [5], in experiment [6], in [7] and in [9] was “inactive” in each case.

`CC=CC1=C(C(=O)O)N2C(=O)[C@@H](NC(=O)[C@H](N)c3ccc(O)cc3)[C@H]2SC1`: the Potency entry in experiment [4], in experiment [5], in experiment [6], in experiment [7] and in [9] was “inactive” each time.
